From PubChem BioAssay
Sampled rows, rich in hits. Any-hit rate of the full collection: about 2.4%.
GLP-1R inv ag: qHTS of GLP-1 Receptor Inverse Agonists (Inhibition Mode). Potency, µM (titrated, usually from 38.3 µM), for inactives: at the top dose activity change, negative = inhibition, actives largely listed as inhibitors. Glucagon-like peptide 1 receptor (Homo sapiens), P43220. HEK293 GLP-1R CRE-luciferase, luminescence, 24 h; GLP-1R form is constitutively active. 1.6% of 410,000 active; note: potency is the fitted concentration of half-maximal effect; % is set by controls: 0 for no effect and ±100 for the full control effect; nearly all actives have a fitted effect of over 55% in size
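Readout was luciferase luminescence, measured 12 min after detection reagent at room temperature. Beforehand, GLP-1R reporter HEK293 cells had sat 12 h, then received compounds for 24 hr at 37 deg C.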
TRHR enhancer: qHTS for Small Molecule Agonists and Allosteric Enhancers of Human TRH Receptor: Primary Screen for Enhancers; TRHR cells, fluo-8 calcium fluorescence, EC20 TRH enhancement; enhancement, % at 2 µM; Thyrotropin-releasing hormone receptor (Homo sapiens), P34981; 0.66% of 360,000 active; in the data active = enhancement above about 30%; note: 0% is about no effect
Target sequence (P34981 whole entry, looked up): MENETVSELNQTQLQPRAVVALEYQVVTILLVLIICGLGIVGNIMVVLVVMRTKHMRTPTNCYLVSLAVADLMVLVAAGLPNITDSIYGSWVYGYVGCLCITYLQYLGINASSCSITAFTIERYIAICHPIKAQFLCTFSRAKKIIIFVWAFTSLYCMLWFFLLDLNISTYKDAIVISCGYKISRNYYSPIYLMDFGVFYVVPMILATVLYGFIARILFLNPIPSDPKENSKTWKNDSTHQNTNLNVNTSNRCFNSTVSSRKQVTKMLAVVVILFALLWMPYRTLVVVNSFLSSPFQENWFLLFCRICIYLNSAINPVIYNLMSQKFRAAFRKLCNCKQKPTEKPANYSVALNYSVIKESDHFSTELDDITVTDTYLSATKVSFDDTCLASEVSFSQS
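TRHR-expressing cells loaded with fluo-8 calcium dye were read kinetically (ex 480/em 530) during compound addition, then stimulated with an EC20 of TRH (10 nM final). Enhancement of the Gq-mediated intracellular calcium response was scored.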
PTHR1 ag: qHTS for PTHR1 Agonists: Primary Screen | Parathyroid hormone/parathyroid hormone-related peptide receptor (Homo sapiens), Q03431 | 0.075% of 410,000 active | Potency, µM (series often up to 115 µM), without a hit: at the highest dose activation, most hits filed as activators | AID 743266, 2014 | HEK293 GP2 PTHR1 cells, GloSensor cAMP luminescence, 1 h; note: potency is the fitted concentration of half-maximal effect; nearly all actives have a fitted effect of over 55% in size
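HEK-293-derived GP2 cells expressing PTHR1 and a GloSensor cAMP reporter, 3,000/well, plated overnight, given luciferin plus IBMX (each 0.5 mM as added) for 1 h at 37 °C, then compound for 1 h at 37 °C. Luminescence was read after 15 min at room temperature.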
GLP-1R agonist: qHTS of GLP-1 Receptor Agonists; Glucagon-like peptide 1 receptor (Homo sapiens), P43220; HEK293 GLP-1R CRE-luciferase, luminescence, 4-6 h; cells express a hypersensitive GLP-1R form; Potency, µM (titrated, usually from 45.6 µM), for inactives: top-dose activation, usual class: activators; 0.007% of 380,000 active; note: potency is the fitted concentration of half-maximal effect; % of control where 0% means no effect
GLP1R cytotox: qHTS of GLP-1 Receptor Inverse Agonists: Cytotox Screen; HEK293 cAMP-luciferase reporter cells, luminescence, 24 h; Potency, µM (doses to about 38.3 µM), for the others: at the highest dose activity change, negative = inhibition, actives largely listed as inhibitors; 0.13% of 410,000 active; AID 624418, 2012;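 note: loss of luciferase light is scored as toxicity; potency is the fitted concentration of half-maximal effect; % is set by controls: 0 for no effect and ±100 for the full control effect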
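To flag toxic compounds, the library was rerun on cells for 24 hr at 37 deg C and 5% CO2. Viability-linked luminescence was captured 12 min after adding luciferase detection reagent.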
TRHR agonist: qHTS for Small Molecule Agonists and Allosteric Enhancers of Human TRH Receptor: Primary Screen for Agonists; Thyrotropin-releasing hormone receptor (Homo sapiens), P34981; AID 493084, 2011; 0.18% of 360,000 active; TRHR cells, calcium flux fluo-8, FDSS agonist mode; activation, % at 2 µM; in the data active = activation above about 30%; note: 0% is about no effect
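Agonist-mode FDSS calcium read (Ex 480/Em 530, 1 s cycles) in 1536-well TRHR cells with fluo-8 dye, after 10-cycle baseline and 23 nL compound addition; TRH at EC20 (10 nM final) added afterwards for the enhancer phase.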
Active calls of the source: *; i = inactive; ? = inconclusive; . = not tested or not shown; [ ] = another dose, or the depositor's remark. Unless noted, calls come from the whole dose curve; as a rule, active = well fitted curve in the direction sought with a large enough effect; inconclusive = small, poorly fitted or top-dose-only effect, or another doubt; inactive = no such curve, though single readings can be large; an effect the other way counts as inactive or inconclusive.

SMILES	GLP-1R inv ag	TRHR enhancer	PTHR1 ag	GLP-1R agonist	GLP1R cytotox	TRHR agonist
Cc1ccc2nc(-c3ccc(NC(=O)CNC4CC4)cc3)sc2c1	12.6µM*	5.5	-90.9%	-5.5%	4.2%	0.6
O=S(=O)(Nc1cccc(-c2ccc(N3CCCCCC3)nn2)c1)c1ccccc1Cl	5.01µM*	3.8	-25.3%	14.5%	-21.8%	0.2
Cc1ccc(CSCCNC(=O)CCSc2ccccc2)cc1	10µM*	0.3	i	0.7%	11.0%	1.7
C=CCNC(=O)c1c(CSc2ccc(Cl)cc2)noc1C(=O)NCCC	?	.	-6.5%	15.1%	-4.6%	.
Cc1ccc(S(=O)(=O)Nc2ccccc2N2CCCCC2)cc1	2.82µM*	.	-18.4%	0.5%	-22.6%	.
COc1cccc(NC(=O)CN(C)C(=O)c2cc(-c3ccccc3)nc3ccccc23)c1	?	2.6	i	-10.0%	?	0.3
COc1ccc2c(c1)CC(C(=O)Nc1cc(OC)c(OC)c(OC)c1)CO2 (stereo not given)	-8.3%	7.3	-11.6%	.	12.1%	0.0
Cc1ccc(Cn2c3ccccc3c3cnn(CC(=O)Nc4cc(Cl)ccc4C)c(=O)c32)cc1	5.0%	44.6*	-22.7%	.	0.4%	-0.2
Cc1cc(C)c(NC(=O)CNC(=O)c2ccccc2SCC(=O)N2CCCC2)c(C)c1	15.2%	8.0	-17.0%	8.0%	2.3%	0.6
CCc1ccc(C(=O)NNc2cc(Cl)cc(Cl)c2)cc1	1µM*	-6.7	-18.7%	-1.0%	-23.9%	-0.3
CCOC(=O)CN1CC23C=CC(O2)C(C(=O)NCc2ccccc2OC)C3C1=O (stereo not given)	-0.7%	-3.8	-17.6%	13.2%	0.4%	0.3
COc1ccccc1/C(C)=N/NC(=S)NCc1ccccc1	2.51µM*	-4.7	i	18.1%	5.01µM*	0.3
CNC(=O)c1c(NC(=O)c2ccc(S(=O)(=O)N3CC(C)OC(C)C3)cc2)sc2c1CCN(C(C)C)C2 (stereo not given)	23.6%	4.7	-22.6%	1.4%	4.6%	2.1
Cc1ccc(S(=O)(=O)C2CCOC2=O)cc1 (stereo not given)	15.4%	3.1	i	-14.9%	42.4%	-0.2
OC[C@@H]1CN(Cc2ccc(-c3ccccc3)cc2)C[C@H](n2cnc3c(Nc4ccccc4)ncnc32)O1	4.47µM*	.	-51.5%	-1.5%	-29.9%	.
CSc1ncccc1C(=O)OCC(=O)c1cc(C)n(C)c1C	17.6%	.	-42.2%	-16.6%	-15.6%	.
Clc1ccccc1CN1CCN(CCCc2ccccc2)CC1	?	-3.7	-22.0%	0.9%	5.5%	-2.8
C1=C(c2ccc(-c3ccccc3)cc2)Nc2ncnn2C1c1ccco1 (stereo not given)	13.7%	12.6	-14.4%	-10.4%	i	30.3*
CNS(=O)(=O)c1ccc(C(=O)NCC(=O)NCC2COc3ccccc3O2)cc1 (stereo not given)	8.8%	8.6	i	0.0%	4.3%	0.5
CCCCn1c(N)c(N(CCOC)C(=O)CSCc2ccc(Cl)c(Cl)c2)c(=O)[nH]c1=O	-17.4%	0.8	-18.2%	-0.5%	6.4%	0.3
COC(=O)CSC1=NS(=O)(=O)c2ccccc21	0.0%	39.2*	-36.0%	6.3%	5.1%	1.9
COc1ccccc1-n1nnnc1SCC(=O)Nc1ccccn1	7.4%	-1.6	i	-8.8%	5.9%	-1.3
CCOC(=O)C(C)N1C(=O)S/C(=C/c2cc(C)n(-c3ccncc3)c2C)C1=O (stereo not given)	?	-3.2	-17.3%	6.9%	-22.8%	0.2
CC(=O)c1c(Cl)nc2cccc3c2c1-c1ccccc1C3=O	38.4%	34.3*	i	1.6%	-13.9%	-0.1
CCCCOc1ccc(C(=O)NCc2nnnn2-c2ccc(C)c(C)c2)cc1	?	4.7	i	.	-10.9%	-0.5
SMILES	GLP-1R inv ag	TRHR enhancer	PTHR1 ag	GLP-1R agonist	GLP1R cytotox	TRHR agonist
Cc1ccc(S(=O)(=O)N(C)C)cc1NC(=O)COC(=O)c1cccs1	6.0%	.	i	4.1%	-5.1%	.
COc1ccc2c(c1)-c1nc(NC(=O)c3cc(OC)c(OC)c(OC)c3)sc1CC2	10µM*	1.6	?	.	?	-0.3
CC(C)CCN1C(=O)N(c2ccccc2)C(=O)C1CC(=O)Nc1ccc(Cl)cc1 (stereo not given)	10µM*	0.0	i	.	1.5%	-0.2
COc1ccccc1CNC(=O)c1cc2ccc3ccc(C)[nH]c3c2n1	10µM*	6.4	-24.9%	-2.1%	-8.2%	-1.5
Cc1ccc(C)c(S(=O)(=O)N2CCN(C(=O)c3ccccc3Cc3ccccc3)CC2)c1	13.7%	-0.4	-13.7%	10.3%	2.4%	-0.1
COc1ccc(/C(C)=N/NC(=S)NCc2ccco2)cc1	11.2µM*	-6.1	-8.5%	23.4%	?	-0.1
COc1ccc(/C=N/N2CCOCC2)cc1Cn1nc(C)c([N+](=O)[O-])c1C	-16.7%	-3.8	-18.5%	2.3%	-2.2%	-0.6
Cc1cccc(C)c1NC(=O)CN(C)C(=O)c1cccc(S(=O)(=O)N2CCN(C)CC2)c1	0.0%	4.0	i	1.1%	6.1%	0.1
CC(CCc1ccccc1)NC(=O)CN(C)Cc1ccc(F)cc1 (stereo not given)	?	-3.7	-12.2%	20.3%	-5.3%	-0.8
Cc1ccc(CC(=O)Nc2nccs2)cc1C	-32.8%	32.4*	-25.1%	25.4%	-8.4%	-0.6
O=C(Nc1ccc(F)c(F)c1)c1cc(S(=O)(=O)NC2CCCC2)ccc1F	10µM*	-2.0	i	.	-2.7%	-0.7
COc1ccc(CCNC(=O)c2ccc(-c3cccc([N+](=O)[O-])c3)o2)cc1OC	?	-0.2	i	1.0%	?	-1.8
Cc1cc(C)cc(N2C(=O)C3CC=CCC3C2=O)c1 (stereo not given)	5.6%	20.3	-10.0%	-8.3%	-10.1%	-0.3
COc1ccc(OC)c(Nc2nc(-c3cccs3)cs2)c1	?	-3.1	i	17.1%	-27.8%	0.5
